Assay results as given in PubChem BioAssay (Tox21).
Inconclusive results are not listed. Unmarked numbers belong to inactive results. Calls follow the shape of the dose curve; as a rule, active = well fitted cell-killing curve with a large enough effect in the repeat runs; inconclusive = weak or mixed curves, or effect the other way; inactive = no such curve, though single readings can be large or run the other way.

Experiment: qHTS assay to identify small molecule antagonists of the sonic hedgehog signaling (Shh) pathway - cell viability counter screen (AID 1259367); also: nearly all actives have a fitted effect of over 55% in size
Conditions: NIH/3T3 Gli1-Luc viability, CellTiter-Fluor, 24 h; series mostly up to 92.4 µM; viability change, negative = cytotoxic: at the top concentration
Text: National Center for Advancing Translational Sciences [NCATS]
NIH Chemical Genomics Center [NCGC]
U.S. Environmental Protection Agency [EPA]
National Institutes of Environmental Health Sciences [NIEHS]
National Toxicology Program [NTP]
U.S. Food and Drug Administration [FDA]
The sonic hedgehog (Shh) pathway is essential for normal embryonic development. Dysregulation of the Shh pathway can cause severe developmental defects in organs. Therefore chemicals that interfere with the pathway are potential developmental toxicants. A cell line designated 3T3Gli1-Luc (DMB/OARSA/CFSAN/FDA, Laurel, MD), a NIH/3T3 derived clone containing stably integrated Gli1-Luc reporter is used to detect chemical interference of the Shh pathway, by changes in the expression of the firefly Luc gene under the control of the Gli1 transcriptional response element. This cell line was used to screen Tox21 libraries for identifying and prioritizing the potential developmental toxicants that interfere Shh pathway. Conditioned medium-stimulated mode was used to screen for chemicals inhibiting Shh signaling. The cytotoxicity of the compounds was tested in parallel by measuring the cell viability using CellTiter-Fluor assay system (Promega, Madison, WI) in the same wells.
Tox21 Assay Protocol Summary:
3T3 Gli1-Luc cells were dispensed at 2,000 per well in 5uL of culture medium into white solid bottom 1536-well plates (Greiner Bio-One, Monroe, NC) using a Multidrop Combi (Thermo Scientific, Waltham, MA) dispenser. The assay plates were incubated at 37 C and 5% CO2 for 4hr, and then 23nL of compounds dissolved in DMSO and positive control were transferred using a Pintool station (Wako, San Diego, CA). The compound transfer was followed by the addition of 1ul conditioned medium or assay buffer using two separate tips of Flying Reagent Dispenser (FRD, Aurora Discovery, San Diego, CA). The assay plates were incubated at 37C and 5% CO2 for 24hr. For viability read, after 23hr of compound treatment, 1uL of CellTiter-Fluor reagent (Promega Corporation, Madison, WI) was added to each well of the assay plates using Flying Reagent Dispenser (FRD, Aurora Discovery, San Diego, CA) and incubated the assay plates at 37C for 1hr. The fluorescence signal was quantified using a ViewLux plate reader (Perkin Elmer, Shelton, CT).
% is scaled to controls: 0 for no effect and ±100 for the full control effect.

| Structure (SMILES) | viability change, negative = cytotoxic |
| --- | --- |
| CCC(C)CCCC(C)(C)O (stereo not given) | -0.304% |
| O=Cc1ccc([N+](=O)[O-])cc1 | 1.89% |
| C[C@@H](O)[C@H]1C(=O)N2C(C(=O)O)=C(S[C@@H]3CN[C@H](CNS(N)(=O)=O)C3)[C@H](C)[C@H]12 | -2.52% [at 42.5 µM] |
| COC(=O)c1cc(Cl)ccc1[N+](=O)[O-] | -2.91% |
| O=C(O)c1cccnc1Nc1cccc(C(F)(F)F)c1 | 7.98% [at 42.5 µM] |
| CCOc1ccc2c(c1)C(C)CC(C)(C)N2 (stereo not given) | -8.5% |
| COC(=O)Cc1cccc2ccccc12 | 7.5% |
| COC=O | 5.98% [at 8.39 µM] |
| CC(=O)c1ccc(Cl)c(Cl)c1Cl | 1.57% |
| CC(C)CCCCCOC(=O)CS | 1.23% |
| CC1(COc2ccc(CC3SC(=O)NC3=O)cc2)CCCCC1 (stereo not given) | -5.86% [at 42.5 µM] |
| CC(C)(C)c1ccc(CCC=O)cc1 | 0.742% |
| CC1=CC(=C(c2ccc(N)cc2)c2ccc(N)cc2)C=CC1=N | -16.1% [at 8.39 µM] |
| C1CCN(CN2CCCCC2)CC1 | 0.712% |
| O=[N+]([O-])c1ccc(Cl)cc1Cl | -0.263% |
| CC(O)CN (stereo not given) | 0.296% |
| OCCOc1cccc(OCCO)c1 | -0.532% |
| CCCCCCOC(=O)c1ccccc1 | 1.64% |
| O=C(C1CCCCC1)N1CC(=O)N2CCCc3ccccc3C2C1 (stereo not given) | -15.4% [at 42.5 µM] |
| Cc1c(Cl)cccc1Nc1ccccc1C(=O)O | 3.67% [at 42.5 µM] |

| Structure (SMILES) | viability change, negative = cytotoxic |
| --- | --- |
| CCCCCCCCCCCCCCCCC(=O)O | -5.06% [at 42.5 µM] |
| C=CCCC | 0.246% |
| CCCCOc1ccc(N)cc1 | 11.2% |
| O=C1c2ccccc2C(=O)C1c1ccc2ccccc2n1 | -1.71% [at 42.5 µM] |
| CCCCCO | 4.57% |
| CC(C(=O)O)c1ccc2c(c1)Cc1cccnc1O2 (stereo not given) | 5.99% [at 42.5 µM] |
| C[C@H](N)C(=O)N[C@@H](C)C(=O)NC1[C@H]2CN(c3nc4c(cc3F)c(=O)c(C(=O)O)cn4-c3ccc(F)cc3F)C[C@@H]12 (stereo not given in full) | -18.4% [at 42.5 µM] |
| CO[C@@H]1COCC[C@@H]1N[C@@H]1CC[C@@](C(=O)N2CCc3ncc(C(F)(F)F)cc3C2)(C(C)C)C1 | -16.3% |
| CC1=C(C)C(=O)C(CCCCC#CCCCC#CCO)=C(C)C1=O | -18.5% [at 42.5 µM] |
| CCCC1CCOC(C)S1 (stereo not given) | 0.638% |
| O=P(c1ccccc1)(c1ccccc1)c1ccccc1 | -4.27% |
| O=C(Cl)c1ccc(F)c(Cl)c1 | 1.31% |
| COc1cccc([C@H](O)C2CCN(CCc3ccc(F)cc3)CC2)c1OC | -10.5% |
| O=C1C=CCCC1 | -4.43% |
| O=C1c2ccccc2C(=O)c2c1ccc(O)c2O | -16.1% [at 42.5 µM] |
| COc1ccc(/C=C/S(=O)(=O)NC(=O)c2ccc(C)cc2Cl)cc1 | 0.0943% |
| CC(C)(C(=O)O)c1ccc(C(O)CCCN2CCC(C(O)(c3ccccc3)c3ccccc3)CC2)cc1 (stereo not given) | 2.02% [at 42.5 µM] |
| CCc1c(C)[nH]c2c1C(=O)C(CN1CCOCC1)CC2 (stereo not given) | 0.423% [at 42.5 µM] |
| CC(=O)Nc1cccc(N)c1 | 14.7% |
| CC(=O)Nc1ccccc1O | -1.54% |
